Unmarked numbers belong to inactive results. Where a call stands in place of a potency, no number is given. Active and inactive are the calls of the source. Calls come from the whole dose curve; as a rule, active = well fitted activation curve with a large enough effect in the repeat runs; inconclusive = weak or mixed curves; inactive = flat fitted curve, though single readings scatter.

This assay can be described thus: A CellTox Green Cytotoxicity Assay to monitor cytotoxicity in HEK293 cells - 0 hour (AID 1224869). Note: nearly all actives have a fitted effect of over 50% in size. The following applies: CellTox Green fluorescence; series mostly up to 76.8 µM. The essentials: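 Nonlytic real-time cytotoxicity: HEK293 + CellTox Green reagent plated, 5 h preincubation, pintool compound addition (23 nL in DMSO), 37 C for 40 h, fluorescence measured at successive time points.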
As to `CCCCCCCCCCCCCCCCBr`, the cytotoxicity was -1.2% [at 15.8 µM].

Consider `CCCCCCOC(=O)C(C)C`, for which the Potency result is “inactive”. As for `COC(=O)c1cc(S(N)(=O)=O)ccc1OC`, the Potency result was “inactive”. In the case of `C=CC(C)(O)CCCC(C)CCCC(C)CCCC(C)C` (centres undefined), the Potency entry is “inactive”. With `CN1C(=O)CC(C)(c2ccccc2)C1=O` (centres undefined), the Potency result was “inactive”.

In the case of `C[C@]12CCC(=O)C=C1C=C[C@@H]1[C@@H]2CC[C@@]2(C)[C@H]1CC[C@@]21CCC(=O)O1`, the Potency result was “inactive”.

For the compound `Cc1occc1C(=O)Nc1ccc(C(=O)N2CCC(F)(F)/C(=C\C(=O)N3CCC(N4CCCCC4)CC3)c3ccccc32)cc1`, the Potency entry is “inactive”. On the same count and under the same terms, to `CCCC1C(CC)=CC(CC)=CN1c1ccccc1` (centres undefined) belongs “inactive”; to `CC(=O)[C@H]1CC[C@H]2[C@@H]3C[C@H](C)C4=CC(=O)CC[C@]4(C)[C@H]3[C@@H](O)C[C@]12C`, “inactive”; to `O=S1OCCO1`, “inactive”. Regarding `C1COCO1`, the Potency result is “inactive”.

With `CC(=O)Nc1ccccc1C`, the Potency result is “inactive”. With `COc1cc2[nH]c(=O)[nH]c(=O)c2cc1OC`, the Potency result is “inactive”. Take `N#C/C(=C1/SC[C@@H](c2ccc(Cl)cc2Cl)S1)n1ccnc1`: the Potency result was “inactive”.

These data come from PubChem BioAssay (Tox21).
